The source of these data is PubChem BioAssay (NCATS).

Several values for one entry are separate records, joined by “and”; a condition that tells them apart may be missing. Identical values can stand only once. Results filed as inconclusive are left out. A call without a number means that no potency is given here. Activity calls are given as the source filed them. The call rests on the fitted dose curve.

A short description of one assay: Primary qHTS for Vero E6 cytotoxicity: counterscreen for inhibitors of SARS-S pseudo-typed particle cell entry (AID 1479150). Conditions: cell viability; series mostly up to 57.1 µM. In general terms: qHTS replaces the single test concentration by a dilution series.
For `Cc1c(OCC(F)(F)F)ccnc1C[S@@](=O)c1nc2ccccc2[nH]1`, the Potency result is “inactive”.

For `CC1(C)C(C=C(Cl)Cl)C1C(=O)OCc1cccc(Oc2ccccc2)c1` (configuration not stated), the Potency entry is “inactive”.

Take `CC1(C)S[C@H]2[C@H](NC(=O)[C@@H](N)c3ccc(O)cc3)C(=O)N2[C@H]1C(=O)O`: the Potency entry was “inactive”.

Turning to `CCCCCCCCCCCCCCCC(=O)OCC=C(C)C=CC=C(C)C=CC1=C(C)CCCC1(C)C`, the Potency entry was “inactive”.

For the compound `CC/C=C\C/C=C\C/C=C\C/C=C\C/C=C\C/C=C\CCC(=O)O`, the Potency result was “inactive”.

As for `C[C@@](Cc1ccc(O)c(O)c1)(NN)C(=O)O`, the Potency result is “inactive”.

As to `C[S+](CC[C@H](N)C(=O)O)C[C@H]1O[C@@H](n2cnc3c(N)ncnc32)[C@H](O)[C@H]1O` (some centres not stated), the Potency result is “inactive”.

`CC/C=C\C/C=C\C/C=C\C/C=C\C/C=C\CCCC(=O)O`: the Potency entry is “inactive”.

As to `C=C[C@H]1CN2CC[C@H]1C[C@H]2[C@H](O)c1ccnc2ccccc12`, the Potency result is “inactive”.

`C[C@]12C=CC(=O)C=C1CC[C@@H]1[C@@H]2[C@@H](O)C[C@@]2(C)[C@H]1CC[C@]2(O)C(=O)COC(=O)c1cccc(S(=O)(=O)O)c1`: the Potency result was “inactive”.

For the compound `CC(C)(C)C(=O)OCC(=O)[C@H]1CC[C@H]2[C@@H]3CCC4=CC(=O)CC[C@]4(C)[C@H]3CC[C@]12C`, the Potency entry is “inactive”.

Turning to `CCCC1C(=O)N2C(N(C)C)=Nc3ccc(C)cc3N2C1=O` (configuration not stated), the Potency entry was “inactive”.

On to `CCCCCCCCCCCCCCCCCC(=O)OCC(C)O` (configuration not stated), for which the Potency entry was “inactive”.

For the compound `CC(C)(O)CNc1nc(Nc2ccnc(C(F)(F)F)c2)nc(-c2cccc(C(F)(F)F)n2)n1`, the Potency entry is “inactive”.

Turning to `COc1ccc(C[C@H](C)NC[C@@H](O)c2ccc(O)c(NC=O)c2)cc1`, the Potency result is “inactive”.

With `C/C=C/C=C/C(=O)O`, the Potency result was “inactive”.

As for `OCC(O)COc1ccc(Cl)cc1` (configuration not stated), the Potency result was “inactive”.

As to `CS(=O)(=O)n1cc2c(n1)CN([C@H]1CO[C@H](c3cc(F)ccc3F)[C@@H](N)C1)C2`, the Potency entry was “inactive”.

On to `CCCC[C@H](C)C[C@H](O)/C=C/[C@H]1[C@H](O)CC(=O)[C@@H]1CCCC/C=C/C(=O)O`, for which the Potency result was “inactive”.

On to `O=C(O)[C@H](O)[C@@H](O)[C@H](O)[C@H](O)CO`, for which the Potency entry is “inactive”.

For `C#C[C@]1(O)CC[C@@H]2[C@@H]3CCC4=CCCC[C@@H]4[C@H]3C(=C)C[C@@]21CC`, the Potency entry is “inactive”.

Consider `N[C@@H]1CCCCN(c2c(F)cc3c(=O)c(C(=O)O)cn(C4CC4)c3c2Cl)C1`, for which the Potency result is “inactive”.

`CO[C@H]1C[C@@H]2CC[C@@H](C)[C@@](O)(O2)C(=O)C(=O)N2CCCC[C@H]2C(=O)O[C@H]([C@H](C)C[C@@H]2CC[C@@H](OC(=O)C(C)(CO)CO)[C@H](OC)C2)CC(=O)[C@H](C)/C=C(\C)[C@@H](O)[C@@H](OC)C(=O)[C@H](C)C[C@H](C)/C=C/C=C/C=C/1C`: the Potency entry is “inactive”.

Turning to `CN(C)C=Nc1c(I)cc(I)c(CCC(=O)O)c1I`, the Potency entry is “inactive”.

In the case of `COC(=O)CCC[N+](C)(C)C`, the Potency result is “inactive”.

In the case of `CN(C)c1ccc(C(=C2C=CC(=[N+](C)C)C=C2)c2c(O)c(S(=O)(=O)[O-])cc3cc(S(=O)(=O)O)ccc23)cc1`, the Potency result is “inactive”.

The next assay is described as follows: Cytotoxicity counterscreen for inhibitors of SARS-CoV-2 cell entry (AID 1645845). Further: nearly all actives have a fitted effect of over 50% in size. Further: potency means the concentration at half of the fitted maximal effect. Conditions: cell viability (SARS-CoV-2 entry assay cells); series mostly up to 57.1 µM. In outline: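 48 h compound treatment (after 1 h preincubation), HEK293-ACE2 cells, 37 C/5% CO2; ATP luminescence endpoint; normalized to cell wells and media blanks.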
(The purpose of a counterscreen is to sort out artefacts and off-target activity.)
As for `CS(=O)(=O)c1ccc([C@@H](O)[C@@H](COC(=O)CN)NC(=O)C(Cl)Cl)cc1`, the Potency result is “inactive”.

For the compound `O=C(OCc1ccccc1)c1cccnc1`, the Potency result was “inactive”.

`O=C(NNCS(=O)(=O)O)c1ccncc1`: the Potency result is “inactive”.

With `O=C(O)CC(O)CC(O)/C=C/c1c(C2CC2)nc2ccccc2c1-c1ccc(F)cc1` (configuration not stated), the Potency entry is “inactive”.

Regarding `CCC(C(=O)O)[C@H]1CC[C@H](C)[C@H]([C@@H](C)[C@H](O)[C@H](C)C(=O)[C@H](CC)[C@H]2OC3(C=C[C@@H](O)[C@]4(CC[C@@](C)([C@H]5CC[C@](O)(CC)[C@H](C)O5)O4)O3)[C@H](C)C[C@@H]2C)O1` (some centres not stated), the Potency was 2510 nM (active).

As to `CC=CC1C(C(=O)OCc2c(F)c(F)c(COC)c(F)c2F)C1(C)C` (configuration not stated), the Potency entry was “inactive”.

Take `CCCCCC/C=C\CCCCCCCC(=O)O`: the Potency result is “inactive”.

As for `CC(C)CCCC(C)NC(C)C` (configuration not stated), the Potency entry was “inactive”.

The next assay can be described thus: Primary qHTS to identify inhibitors of SARS-CoV-2 cell entry (AID 1645846). Further: nearly all actives have a fitted effect of over 45% in size. Further: potency means the concentration at half of the fitted maximal effect. Conditions: SARS-CoV-2 pseudovirus cell entry assay, luminescence; activity change, negative = inhibition: at 57.1 µM (top of the series) unless noted. In a few lines: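 HEK293-ACE2 (Expi293F, stable hACE2), 1500 cells/well, o/n 37C; cpd 23 nL pin, 1 h; MLV-PP w/ SARS-CoV-2-S (Wuhan-Hu-1, Δ19 C-term); 48 h 37C; Bright-Glo luminescence; normalized vs S-PP and bald PP.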
With `CN1CCN(CCCN2c3ccccc3Sc3ccccc32)CC1`, the Potency was 31600 nM (active).

Take `CC1(C)S[C@H]2[C@H](NC(=O)[C@@H](N)c3ccc(O)cc3)C(=O)N2[C@H]1C(=O)O`: the activity change, negative = inhibition was -1.08% and -18.3%.

For the compound `CCCCCCCCCCCCCCCC(=O)OCC=C(C)C=CC=C(C)C=CC1=C(C)CCCC1(C)C`, the activity change, negative = inhibition was -0.93%.

Turning to `CC/C=C\C/C=C\C/C=C\C/C=C\C/C=C\C/C=C\CCC(=O)O`, the activity change, negative = inhibition stood at 3.74%.

As to `C[C@@](Cc1ccc(O)c(O)c1)(NN)C(=O)O`, the Potency entry is “inactive”.

As for `C[S+](CC[C@H](N)C(=O)O)C[C@H]1O[C@@H](n2cnc3c(N)ncnc32)[C@H](O)[C@H]1O` (some centres not stated), the Potency entry was “inactive”.

On to `CC/C=C\C/C=C\C/C=C\C/C=C\C/C=C\CCCC(=O)O`, for which the activity change, negative = inhibition was -29%.

`C[C@]12C=CC(=O)C=C1CC[C@@H]1[C@@H]2[C@@H](O)C[C@@]2(C)[C@H]1CC[C@]2(O)C(=O)COC(=O)c1cccc(S(=O)(=O)O)c1`: the activity change, negative = inhibition is -5.05%.

With `CC(C)(C)C(=O)OCC(=O)[C@H]1CC[C@H]2[C@@H]3CCC4=CC(=O)CC[C@]4(C)[C@H]3CC[C@]12C`, the activity change, negative = inhibition was -13%.

Regarding `CC(=O)OCC(=O)[C@@]1(O)CC[C@H]2[C@@H]3C[C@H](C)C4=CC(=O)C=C[C@]4(C)[C@H]3[C@@H](O)C[C@@]21C`, the Potency result is “inactive”.

Turning to `O=C(/C=C/c1cccc(S(=O)(=O)Nc2ccccc2)c1)NO`, the activity change, negative = inhibition is -13.6%.

For the compound `CCCC1C(=O)N2C(N(C)C)=Nc3ccc(C)cc3N2C1=O` (configuration not stated), the activity change, negative = inhibition came to 2.29% [at 114 µM].

Take `CCCCCCCCCCCCCCCCCC(=O)OCC(C)O` (configuration not stated): the activity change, negative = inhibition is -21% [at 114 µM].

Take `COc1ccc(C[C@H](C)NC[C@@H](O)c2ccc(O)c(NC=O)c2)cc1`: the activity change, negative = inhibition was -27.6%.

Regarding `C/C=C/C=C/C(=O)O`, the Potency result was “inactive”.

`O=C(OCc1ccccc1)c1cccnc1`: the activity change, negative = inhibition came to 1.27%.

As to `O=C(NNCS(=O)(=O)O)c1ccncc1`, the activity change, negative = inhibition was -23.7%.

Take `CC(C)=C/C(C)=N\Nc1nncc2ccccc12`: the Potency result is “inactive”.

For the compound `O=C(O)CC(O)CC(O)/C=C/c1c(C2CC2)nc2ccccc2c1-c1ccc(F)cc1` (configuration not stated), the Potency entry was “inactive”.

Consider `OCC(O)COc1ccc(Cl)cc1` (configuration not stated), for which the activity change, negative = inhibition is -23.5% [at 171 µM].

For `CS(=O)(=O)n1cc2c(n1)CN([C@H]1CO[C@H](c3cc(F)ccc3F)[C@@H](N)C1)C2`, the activity change, negative = inhibition was -25.8%.

On to `CCCC[C@H](C)C[C@H](O)/C=C/[C@H]1[C@H](O)CC(=O)[C@@H]1CCCC/C=C/C(=O)O`, for which the activity change, negative = inhibition is -18.9%.

`O=C(O)[C@H](O)[C@@H](O)[C@H](O)[C@H](O)CO`: the Potency result was “inactive”.

`C#C[C@]1(O)CC[C@@H]2[C@@H]3CCC4=CCCC[C@@H]4[C@H]3C(=C)C[C@@]21CC`: the activity change, negative = inhibition is 3.84%.

Regarding `N[C@@H]1CCCCN(c2c(F)cc3c(=O)c(C(=O)O)cn(C4CC4)c3c2Cl)C1`, the activity change, negative = inhibition was -8.2%.

As to `CO[C@H]1C[C@@H]2CC[C@@H](C)[C@@](O)(O2)C(=O)C(=O)N2CCCC[C@H]2C(=O)O[C@H]([C@H](C)C[C@@H]2CC[C@@H](OC(=O)C(C)(CO)CO)[C@H](OC)C2)CC(=O)[C@H](C)/C=C(\C)[C@@H](O)[C@@H](OC)C(=O)[C@H](C)C[C@H](C)/C=C/C=C/C=C/1C`, the activity change, negative = inhibition is -29.8% [at 27.1 µM].

Regarding `CN(C)C=Nc1c(I)cc(I)c(CCC(=O)O)c1I`, the activity change, negative = inhibition is -33.1%.

As for `CCC(C(=O)O)[C@H]1CC[C@H](C)[C@H]([C@@H](C)[C@H](O)[C@H](C)C(=O)[C@H](CC)[C@H]2OC3(C=C[C@@H](O)[C@]4(CC[C@@](C)([C@H]5CC[C@](O)(CC)[C@H](C)O5)O4)O3)[C@H](C)C[C@@H]2C)O1` (some centres not stated), the Potency is 794 nM (active).

Regarding `CC=CC1C(C(=O)OCc2c(F)c(F)c(COC)c(F)c2F)C1(C)C` (configuration not stated), the activity change, negative = inhibition was -7.64%.

In the case of `CCCCCCCCCCCC[n+]1ccc2ccccc2c1`, the Potency was 3160 nM (active).

In the case of `COC(=O)CCC[N+](C)(C)C`, the activity change, negative = inhibition was -38.5%.

With `CC(C)CCCC(C)NC(C)C` (configuration not stated), the activity change, negative = inhibition is -25.3%.

On to `CN(C)c1ccc(C(=C2C=CC(=[N+](C)C)C=C2)c2c(O)c(S(=O)(=O)[O-])cc3cc(S(=O)(=O)O)ccc23)cc1`, for which the activity change, negative = inhibition is -12.7%.
